Measured values published in paper PMC7862700, “An all-to-all approach to the identification of sequence-specific readers for epigenetic DNA modifications on cytosine”.

Key:
Assay in all cases: DAPPL (digital affinity profiling via proximity ligation, sequencing); 10 mM Tris-HCl pH 7.5, 50 mM NaCl, 1 mM DTT, 4% glycerol, room temperature, 30 min; GST-TFs on glutathione beads, 16-mer random dsDNA library, 0.1% formaldehyde crosslink after washing; high values mean tight binding
Conditions in all cases: protein: recombinant; tags: N-terminal GST; dsDNA, one strand shown
ELF4 = ELF4 (Homo sapiens, UniProt Q99607 1-663)
Method in brief: (§1)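 Binding signal is each hexamer's read frequency for a factor divided by its frequency in the tag-only sample. The factors were GST-fused human transcription factors from yeast, captured on glutathione beads, DNA-barcoded and pooled with that sample. Pools were incubated with 200 nmole of a random double-stranded 16-mer DNA library in Tris/NaCl/DTT/glycerol buffer at room temperature for 30 min, then washed, crosslinked with 0.1% formaldehyde, proximity-ligated with BsaI/T4 ligase (1 h, 37 °C), PCR-amplified and sequenced on an Illumina NextSeq500.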

ETV2 = target: T1, ETV2 (Homo sapiens, UniProt O00321 1-342)
T1 sequence: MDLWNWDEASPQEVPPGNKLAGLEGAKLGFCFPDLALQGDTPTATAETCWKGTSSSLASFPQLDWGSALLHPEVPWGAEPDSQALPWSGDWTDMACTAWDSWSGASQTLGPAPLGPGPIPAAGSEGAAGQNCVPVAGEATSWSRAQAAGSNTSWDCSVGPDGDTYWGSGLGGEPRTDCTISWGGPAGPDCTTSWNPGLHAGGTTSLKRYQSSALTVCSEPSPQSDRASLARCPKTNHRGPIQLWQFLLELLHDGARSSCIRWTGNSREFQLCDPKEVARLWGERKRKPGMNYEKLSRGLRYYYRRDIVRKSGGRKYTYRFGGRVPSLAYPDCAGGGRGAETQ
Method in brief: as §1

ELF3 = target: T2, ELF3 (Homo sapiens, UniProt P78545 1-371)
T2 sequence: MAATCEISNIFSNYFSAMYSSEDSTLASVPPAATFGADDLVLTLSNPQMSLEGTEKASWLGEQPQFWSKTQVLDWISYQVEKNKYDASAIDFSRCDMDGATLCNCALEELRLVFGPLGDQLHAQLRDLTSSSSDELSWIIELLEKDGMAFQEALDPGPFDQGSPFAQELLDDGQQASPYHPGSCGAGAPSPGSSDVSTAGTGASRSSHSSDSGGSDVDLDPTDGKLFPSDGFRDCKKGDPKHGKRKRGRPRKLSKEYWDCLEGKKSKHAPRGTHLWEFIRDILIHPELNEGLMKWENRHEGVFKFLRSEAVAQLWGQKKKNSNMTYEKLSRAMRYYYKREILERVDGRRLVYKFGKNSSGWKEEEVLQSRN
Method in brief: as §1

ETV1 = ETV1 (Homo sapiens, UniProt P50549 1-477)
Method in brief: as §1

ERF = target: T3, ERF (Homo sapiens, UniProt P50548 1-548)
T3 sequence: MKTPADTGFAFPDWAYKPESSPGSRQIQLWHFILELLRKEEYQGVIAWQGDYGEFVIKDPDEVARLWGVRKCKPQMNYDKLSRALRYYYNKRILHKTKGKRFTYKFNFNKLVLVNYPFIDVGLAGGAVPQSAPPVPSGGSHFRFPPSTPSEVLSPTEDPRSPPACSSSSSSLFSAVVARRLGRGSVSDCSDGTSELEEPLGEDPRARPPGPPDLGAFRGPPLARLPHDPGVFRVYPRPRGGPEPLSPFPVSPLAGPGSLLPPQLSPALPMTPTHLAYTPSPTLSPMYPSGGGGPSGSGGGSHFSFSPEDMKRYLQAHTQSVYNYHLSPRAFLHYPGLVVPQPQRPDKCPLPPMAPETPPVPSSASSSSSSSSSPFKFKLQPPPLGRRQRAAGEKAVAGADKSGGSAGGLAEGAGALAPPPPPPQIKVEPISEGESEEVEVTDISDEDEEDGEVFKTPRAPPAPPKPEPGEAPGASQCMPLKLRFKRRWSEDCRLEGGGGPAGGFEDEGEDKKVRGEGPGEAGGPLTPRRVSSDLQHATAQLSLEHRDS
Method in brief: as §1

ETV3L = target: T4, ETV3L (Homo sapiens, UniProt Q6ZN32 1-361)
T4 sequence: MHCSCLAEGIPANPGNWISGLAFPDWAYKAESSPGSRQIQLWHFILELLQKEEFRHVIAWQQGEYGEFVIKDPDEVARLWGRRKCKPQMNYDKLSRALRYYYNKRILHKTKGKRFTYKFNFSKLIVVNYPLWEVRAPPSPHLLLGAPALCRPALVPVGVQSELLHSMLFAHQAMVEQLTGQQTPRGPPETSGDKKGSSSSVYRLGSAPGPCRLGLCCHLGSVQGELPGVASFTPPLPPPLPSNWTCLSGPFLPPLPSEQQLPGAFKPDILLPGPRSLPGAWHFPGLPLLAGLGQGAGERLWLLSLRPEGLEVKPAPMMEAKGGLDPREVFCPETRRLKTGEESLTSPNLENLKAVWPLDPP
Method in brief: as §1

ETS2 = target: T5, ETS2 (Homo sapiens, UniProt P15036 1-469)
T5 sequence: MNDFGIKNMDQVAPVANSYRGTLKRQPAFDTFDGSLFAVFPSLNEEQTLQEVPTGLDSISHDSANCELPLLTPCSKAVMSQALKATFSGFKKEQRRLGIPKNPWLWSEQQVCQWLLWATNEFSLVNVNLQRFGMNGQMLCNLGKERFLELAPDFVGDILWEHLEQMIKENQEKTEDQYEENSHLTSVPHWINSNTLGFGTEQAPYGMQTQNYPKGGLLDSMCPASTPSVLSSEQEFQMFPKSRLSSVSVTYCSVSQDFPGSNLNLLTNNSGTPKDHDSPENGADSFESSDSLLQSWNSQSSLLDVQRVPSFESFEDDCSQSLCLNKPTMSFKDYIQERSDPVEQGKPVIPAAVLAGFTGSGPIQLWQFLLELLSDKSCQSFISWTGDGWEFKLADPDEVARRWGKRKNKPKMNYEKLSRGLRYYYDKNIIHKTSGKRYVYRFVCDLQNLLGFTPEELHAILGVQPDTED
Method in brief: as §1

ETV7 = target: T6, ETV7 (Homo sapiens, UniProt Q9Y603 1-341)
T6 sequence: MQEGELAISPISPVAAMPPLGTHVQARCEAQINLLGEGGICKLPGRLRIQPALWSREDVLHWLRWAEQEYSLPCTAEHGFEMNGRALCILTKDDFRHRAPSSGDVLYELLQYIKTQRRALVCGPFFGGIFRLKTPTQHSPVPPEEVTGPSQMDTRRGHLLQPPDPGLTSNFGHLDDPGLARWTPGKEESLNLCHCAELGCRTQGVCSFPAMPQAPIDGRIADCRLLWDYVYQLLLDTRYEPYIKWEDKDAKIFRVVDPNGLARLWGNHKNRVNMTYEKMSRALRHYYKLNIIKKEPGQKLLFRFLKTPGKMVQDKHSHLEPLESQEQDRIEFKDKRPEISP
Method in brief: as §1

ETV3 = target: T7, ETV3 (Homo sapiens, UniProt P41162-2 1-143)
T7 sequence: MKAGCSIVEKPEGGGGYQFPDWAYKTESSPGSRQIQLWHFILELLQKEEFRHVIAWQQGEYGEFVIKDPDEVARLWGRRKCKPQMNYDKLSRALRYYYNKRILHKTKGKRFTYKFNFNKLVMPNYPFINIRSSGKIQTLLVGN
Method in brief: as §1

ETV6 = ETV6 (Homo sapiens, UniProt P41212 1-452)
Method in brief: as §1

Chain of ETV6 (P41212 whole entry): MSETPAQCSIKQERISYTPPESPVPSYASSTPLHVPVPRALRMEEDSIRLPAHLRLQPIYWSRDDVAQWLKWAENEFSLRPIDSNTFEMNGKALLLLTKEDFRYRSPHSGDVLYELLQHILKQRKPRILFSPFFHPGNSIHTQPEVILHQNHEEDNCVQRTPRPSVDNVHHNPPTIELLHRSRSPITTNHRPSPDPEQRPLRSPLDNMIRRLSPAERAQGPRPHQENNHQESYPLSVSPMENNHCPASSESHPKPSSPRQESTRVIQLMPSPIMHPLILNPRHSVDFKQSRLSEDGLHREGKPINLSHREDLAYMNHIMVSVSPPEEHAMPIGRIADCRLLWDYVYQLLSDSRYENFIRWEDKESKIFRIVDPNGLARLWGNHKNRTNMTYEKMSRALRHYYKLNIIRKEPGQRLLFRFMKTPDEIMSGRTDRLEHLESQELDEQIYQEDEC
Chain of ETV1 (P50549 whole entry): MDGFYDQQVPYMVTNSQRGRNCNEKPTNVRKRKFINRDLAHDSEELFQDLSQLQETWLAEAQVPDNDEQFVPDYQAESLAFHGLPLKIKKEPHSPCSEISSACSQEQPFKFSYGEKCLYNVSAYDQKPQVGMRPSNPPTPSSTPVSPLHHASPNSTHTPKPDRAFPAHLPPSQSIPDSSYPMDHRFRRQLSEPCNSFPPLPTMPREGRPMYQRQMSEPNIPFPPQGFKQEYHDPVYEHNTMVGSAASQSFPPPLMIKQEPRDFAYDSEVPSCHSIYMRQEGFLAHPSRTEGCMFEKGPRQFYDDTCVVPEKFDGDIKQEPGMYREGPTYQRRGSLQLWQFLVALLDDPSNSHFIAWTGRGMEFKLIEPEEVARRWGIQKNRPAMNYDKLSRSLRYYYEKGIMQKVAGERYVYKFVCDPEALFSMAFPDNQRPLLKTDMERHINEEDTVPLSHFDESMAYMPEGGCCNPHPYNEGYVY
Chain of ELF4 (Q99607 whole entry, the tested form may be a part): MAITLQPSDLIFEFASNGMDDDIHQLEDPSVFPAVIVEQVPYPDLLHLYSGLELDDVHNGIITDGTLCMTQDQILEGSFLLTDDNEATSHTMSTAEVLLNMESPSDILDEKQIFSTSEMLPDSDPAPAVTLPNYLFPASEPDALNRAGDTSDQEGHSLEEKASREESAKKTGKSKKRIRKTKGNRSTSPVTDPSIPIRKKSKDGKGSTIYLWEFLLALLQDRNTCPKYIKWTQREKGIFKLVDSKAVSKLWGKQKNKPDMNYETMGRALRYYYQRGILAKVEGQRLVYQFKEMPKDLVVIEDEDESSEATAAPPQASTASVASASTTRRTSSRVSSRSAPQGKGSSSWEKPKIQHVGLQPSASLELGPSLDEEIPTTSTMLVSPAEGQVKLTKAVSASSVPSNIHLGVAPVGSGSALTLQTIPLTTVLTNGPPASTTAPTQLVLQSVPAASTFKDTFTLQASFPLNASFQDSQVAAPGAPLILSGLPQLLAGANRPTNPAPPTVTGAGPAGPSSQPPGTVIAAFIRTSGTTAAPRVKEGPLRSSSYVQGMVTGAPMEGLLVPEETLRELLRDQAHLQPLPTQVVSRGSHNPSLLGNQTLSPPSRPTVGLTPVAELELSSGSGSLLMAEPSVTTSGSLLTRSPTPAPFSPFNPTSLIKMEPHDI

CCAACC
binding signal (ELF4): 1.15 fold enrichment (6-mer frequency, TF over GST control)
binding signal (ETV2): 1.08 fold enrichment (6-mer frequency, TF over GST control)
binding signal (ELF3): 1.08 fold enrichment (6-mer frequency, TF over GST control)
binding signal (ETV1): 1.04 fold enrichment (6-mer frequency, TF over GST control)
binding signal (ERF): 1.14 fold enrichment (6-mer frequency, TF over GST control)
binding signal (ETV3L): 1.09 fold enrichment (6-mer frequency, TF over GST control)
binding signal (ETS2): 1.18 fold enrichment (6-mer frequency, TF over GST control)
binding signal (ETV7): 1.07 fold enrichment (6-mer frequency, TF over GST control)
binding signal (ETV3): 1.11 fold enrichment (6-mer frequency, TF over GST control)
binding signal (ETV6): 1.08 fold enrichment (6-mer frequency, TF over GST control)
